Six1-Eya2 inh = qHTS Assay for Inhibitors of the Six1/Eya2 Interaction | activity change, % (concentration not given with the values) | Homeobox protein SIX1 (Homo sapiens) + Protein phosphatase EYA2 (Homo sapiens), … | 0.56% of 360,000 active | AlphaScreen GST-Six1/His-Eya2 binding, biochemical; hits give low values; in the data active = activity change below about -65%; inconclusive = mostly about -30% to -63%; note: % is set by controls: 0 for no effect and ±100 for the full control effect
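Compounds are tested against tagged Six1 and Eya2 proteins bridged by glutathione donor and nickel acceptor beads; after a one-hour incubation at 37 °C without light, AlphaScreen emission is recorded.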
L3MBTL1 inh = qHTS Assay for the Inhibitors of L3MBTL1; Lethal(3)malignant brain tumor-like protein 1 (Homo sapiens), Q9Y468; AlphaScreen L3MBTL1–H3K9me1 peptide binding; Potency, µM (titrated, usually from 57.1 µM), without a hit: top-dose activity, negative = inhibition, usual class: inhibitors; 0.66% of 230,000 active; AID 485360, 2010; note: potency is the fitted concentration of half-maximal effect; % is set by controls: 0 for no effect and ±100 for the full control effect; nearly all actives have a fitted effect of over 60% in size
Target sequence (Q9Y468 whole entry, looked up): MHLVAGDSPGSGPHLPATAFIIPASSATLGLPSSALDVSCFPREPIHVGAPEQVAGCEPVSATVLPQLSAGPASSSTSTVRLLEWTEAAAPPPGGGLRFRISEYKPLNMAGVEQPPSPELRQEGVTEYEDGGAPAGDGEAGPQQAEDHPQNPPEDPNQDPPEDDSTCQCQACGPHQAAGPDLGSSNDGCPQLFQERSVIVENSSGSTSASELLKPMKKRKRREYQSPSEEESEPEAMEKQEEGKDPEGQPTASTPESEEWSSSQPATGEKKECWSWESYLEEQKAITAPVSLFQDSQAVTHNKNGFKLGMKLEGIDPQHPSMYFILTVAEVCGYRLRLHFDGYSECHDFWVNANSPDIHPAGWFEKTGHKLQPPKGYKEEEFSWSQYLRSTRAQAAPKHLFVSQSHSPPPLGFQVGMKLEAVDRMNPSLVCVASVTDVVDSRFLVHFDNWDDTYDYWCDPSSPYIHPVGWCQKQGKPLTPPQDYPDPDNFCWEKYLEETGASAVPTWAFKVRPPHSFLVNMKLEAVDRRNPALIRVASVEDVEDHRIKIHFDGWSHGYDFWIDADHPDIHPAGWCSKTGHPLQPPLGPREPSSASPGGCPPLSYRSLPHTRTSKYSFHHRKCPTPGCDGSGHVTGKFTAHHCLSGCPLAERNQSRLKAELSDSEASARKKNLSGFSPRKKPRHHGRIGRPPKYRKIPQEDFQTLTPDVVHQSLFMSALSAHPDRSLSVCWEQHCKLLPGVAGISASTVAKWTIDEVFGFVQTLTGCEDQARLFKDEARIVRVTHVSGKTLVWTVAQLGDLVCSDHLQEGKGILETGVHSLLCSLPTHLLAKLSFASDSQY
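Read-out is AlphaScreen signal from streptavidin donor and nickel chelate acceptor beads (10 ug/mL final each) bridging L3MBTL1 (50 nM) and biotinylated K9-monomethylated H3(1-15) peptide (75 nM), after 30 min compound exposure at room temperature.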
CBFb RUNX1 block = qHTS Assay for Compounds Blocking the Interaction Between CBF-beta and RUNX1 for the Treatment of Acute Myeloid Leukemia. Runt-related transcription factor 1 (Homo sapiens) + Core-binding factor subunit beta …. AlphaScreen CBFb-His/RUNX1-biotin binding, biochemical. Potency, µM (highest dose often 59.8 µM), for inactives: top-dose activity, negative = inhibition, actives largely listed as inhibitors. 230,000 tested, under 10 active. AID 1477, 2009; note: % of control where 0% means no effect
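CBFb-His/RUNX1-biotin, 30 nM each, preincubated 20 min RT; compound 15 min RT; Ni + streptavidin beads 50 ng each, 90 min RT; AlphaScreen read.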
CtBP-E1A inh = qHTS Assay for Inhibitors of the CtBP/E1A Interaction | CtBP / adenovirus E1A interaction (AlphaScreen) | 0.49% of 340,000 active | activity change, % (test concentration not listed) | AlphaScreen GST-E1A/His-CtBP binding, 1536-well; hits give low values; in the data active = activity change below about -65%; inconclusive = mostly about -30% to -63%; note: % is set by controls: 0 for no effect and ±100 for the full control effect
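AlphaScreen with 125 nM GST-E1A and 125 nM His-CtBP (5X stocks) in Tris pH 8.0, 300 mM NaCl, BSA, Tween 20, TCEP. Compounds preincubated 2 h at 37 deg C, then glutathione donor/nickel acceptor beads added for 1 h at 37 deg C in dark.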
MBNL1 CUG block = qHTS Assay for Inhibitors of MBNL1-poly(CUG) RNA binding. Muscleblind-like protein 1 (Homo sapiens), Q9NR56. TR-FRET MBNL1-His/biotin-(CUG)12 binding, 665/545 ratio. Potency, µM (series often up to 57.5 µM), for inactives: top-dose activity change, negative = inhibition, usual class: inhibitors. 0.036% of 280,000 active. AID 2675, 2010; active = well fitted inhibition curve with a large enough effect in the signal ratio, with a control signal flat, not every such curve was filed as active; inconclusive = small, poorly fitted or top-dose-only effect, or effect the other way, or a change in a side signal; inactive = no such curve, though single readings can be large or run the other way; the % refers to the signal ratio; note: potency is the fitted concentration of half-maximal effect; % is set by controls: 0 for no effect and ±100 for the full control effect
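MBNL1-His + Biotin-(CUG)12, cpd titration 92 nM–58 uM; Tb anti-His Ab 0.055 ng/ul, SA-XL665 5 nM (final); 60 min RT; ratiometric 665/545 nm, Ex 340 nm; normalized to buffer and full-complex controls.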
Eya2 phos inh = qHTS Assay for Inhibitors of the Phosphatase Activity of Eya2. Protein phosphatase EYA2 (Homo sapiens), O00167. recombinant Eya2, OMFP fluorescence dephosphorylation (OMFP is methylfluorescein phosphate). Potency, µM (highest dose often 76.9 µM), without a hit: top-dose activity, negative = inhibition, hits mostly inhibitors. 0.006% of 330,000 active. AID 488837, 2010; note: potency is the fitted concentration of half-maximal effect; % is set by controls: 0 for no effect and ±100 for the full control effect
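Eya2 (0.2 uM) preincubated 10 min at ambient with compound, then OMFP substrate added at 50 uM; 10 min reaction in 50 mM HEPES pH 7.5, 50 mM NaCl, 5 uM MgCl2, 0.05% BSA, 1 mM DTT. Fluorescence read at Ex 485/Em 525 nm.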
MBNL1-CUG FRET = qHTS Assay for Inhibitors of MBNL1-poly(CUG) RNA binding: Initial hit validation from the primary screen | TR-FRET MBNL1-His / biotin-(CUG)12 binding, 60 min | shares compounds with MBNL1 CUG block | Potency, µM (doses to about 57.6 µM), without a hit: top-dose activity change, negative = inhibition, usual class: inhibitors | 50% of 140 active | AID 493199, 2011
MBNL1 AlphaScrn = qHTS Assay for Inhibitors of MBNL1-poly(CUG) RNA binding: Initial hit validation in AlphaScreen assay for MBNL1-(CUG)12 binding; shares compounds with MBNL1 CUG block; AlphaScreen MBNL1-His / biotin-(CUG)12 binding; Potency, µM (doses to about 57.7 µM), for inactives: top-dose activity, negative = inhibition, usual class: inhibitors; 30% of 140 active; AID 493205, 2011
Menin-MLL HTRF = qHTS Assay for Inhibitors of MBNL1-poly(CUG) RNA binding: Counterscreen HTRF assay. shares compounds with MBNL1 CUG block. Potency, µM (doses to about 57.6 µM), for inactives: top-dose activity, negative = inhibition, usual class: inhibitors. 20% of 120 active. His-Menin/biotin-MLL peptide TR-FRET counterscreen
The depositor's hits bear a star. Only some compounds are listed: those with a hit (about 0.89% of all), similar ones and a draw of the others. Unless noted, calls come from the whole dose curve; as a rule, active = well fitted curve in the direction sought with a large enough effect; inconclusive = small, poorly fitted or top-dose-only effect, or another doubt; inactive = no such curve, though single readings can be large; an effect the other way counts as inactive or inconclusive.

How did COc1cc2c(cc1NCc1ccccn1)oc1ccccc12 do in these assays?
Six1-Eya2 inh: -11; L3MBTL1 inh: -12%; CBFb RUNX1 block: -13%; CtBP-E1A inh: -9; MBNL1 CUG block: -6%; Eya2 phos inh: -10%

Results for O=C(OC[C@H]1O[C@@H](OC(=O)c2cc(O)c(O)c(OC(=O)c3cc(O)c(O)c(O)c3)c2)[C@H](OC(=O)c2cc(O)c(O)c(OC(=O)c3cc(O)c(O)c(O)c3)c2)[C@@H](OC(=O)c2cc(O)c(O)c(OC(=O)c3cc(O)c(O)c(O)c3)c2)[C@@H]1OC(=O)c1cc(O)c(O)c(OC(=O)c2cc(O)c(O)c(O)c2)c1)c1cc(O)c(O)c(OC(=O)c2cc(O)c(O)c(O)c2)c1 ?
L3MBTL1 inh: 0.1µM*; Eya2 phos inh: 2%; Menin-MLL HTRF: 37µM*

Results for CCCN1C[C@H](CSC)C[C@@H]2c3cccc4[nH]cc(c34)C[C@H]21 ?
Six1-Eya2 inh: 0; L3MBTL1 inh: -1%; CBFb RUNX1 block: -1%; CtBP-E1A inh: 0; MBNL1 CUG block: inconclusive; Eya2 phos inh: 3%; MBNL1-CUG FRET: inconclusive; MBNL1 AlphaScrn: -42%

Results for COc1ccc(CCNCC(=O)Nc2ccccc2C(F)(F)F)cc1 ?
Six1-Eya2 inh: 3; L3MBTL1 inh: 52%; CBFb RUNX1 block: -2%; MBNL1 CUG block: -10%; Eya2 phos inh: 9%

How did CCOc1ccc2[nH]c3ncccc3c(=O)c2c1 do in these assays?
Six1-Eya2 inh: -16; CtBP-E1A inh: -2; MBNL1 CUG block: inconclusive; Eya2 phos inh: 4%

What do the screens show for `Cc1cc2c(c(=O)n1CCN(C)C)C(c1ccccc1Br)C(C#N)=C(N)O2` (stereo not drawn)?
Six1-Eya2 inh: -2; L3MBTL1 inh: 23%; CBFb RUNX1 block: 2%; CtBP-E1A inh: 0; MBNL1 CUG block: 10µM*; Eya2 phos inh: 11%; MBNL1-CUG FRET: 13µM*; MBNL1 AlphaScrn: -7%; Menin-MLL HTRF: 26µM*

What do the screens show for `Cn1nccc1NC(=O)Nc1ccc(Cl)cc1`?
Six1-Eya2 inh: 2; CBFb RUNX1 block: 3%; MBNL1 CUG block: 40µM*; Eya2 phos inh: -3%; MBNL1-CUG FRET: 10µM*; MBNL1 AlphaScrn: 0%; Menin-MLL HTRF: inconclusive

How did CC(Sc1ncc(C#N)c(N)n1)C(=O)Nc1ccccc1 (stereo not drawn) do in these assays?
Six1-Eya2 inh: -1; L3MBTL1 inh: 2%; CBFb RUNX1 block: 8%; CtBP-E1A inh: 2; MBNL1 CUG block: 40µM*; Eya2 phos inh: 15%; MBNL1-CUG FRET: -1%; MBNL1 AlphaScrn: inconclusive; Menin-MLL HTRF: -2%

How did CCOC(=O)CCCCC(=O)c1[nH]c(=O)[nH]c1CSc1nnc2c3ccccc3n(C(C)C)c2n1 do in these assays?
Six1-Eya2 inh: -16; L3MBTL1 inh: -9%; CBFb RUNX1 block: -17%; CtBP-E1A inh: -20; MBNL1 CUG block: 28µM*; Eya2 phos inh: 5%; MBNL1-CUG FRET: inconclusive; MBNL1 AlphaScrn: 3.7µM*; Menin-MLL HTRF: -11%

Screening results deposited in PubChem BioAssay by National Center for Advancing Translational Sciences (NCATS).
